GRP78 ERSR act = ER stress response induction in glioma; Potency, µM, hits mostly activators; 420,000 compounds, 0.02% hits; U87-MG GRP78 promoter luciferase reporter, 16 h; active means well fitted activation curve with a large enough effect; further: series mostly up to about 76 µM; nearly all actives have a fitted effect of over 35% in size
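Stably transfected U87-MG glioma cells carrying a GRP78-based luciferase sensor; 16 h compound incubation. Luminescence end-point read 10 min after Bright-Glo addition at room temperature.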
TRHR agonist = agonists of human TRH receptor. TRHR cells, calcium flux fluo-8, FDSS agonist mode. activation, % at 2 µM. 360,000 compounds, 0.18% hits
Target sequence (P34981 whole entry, looked up): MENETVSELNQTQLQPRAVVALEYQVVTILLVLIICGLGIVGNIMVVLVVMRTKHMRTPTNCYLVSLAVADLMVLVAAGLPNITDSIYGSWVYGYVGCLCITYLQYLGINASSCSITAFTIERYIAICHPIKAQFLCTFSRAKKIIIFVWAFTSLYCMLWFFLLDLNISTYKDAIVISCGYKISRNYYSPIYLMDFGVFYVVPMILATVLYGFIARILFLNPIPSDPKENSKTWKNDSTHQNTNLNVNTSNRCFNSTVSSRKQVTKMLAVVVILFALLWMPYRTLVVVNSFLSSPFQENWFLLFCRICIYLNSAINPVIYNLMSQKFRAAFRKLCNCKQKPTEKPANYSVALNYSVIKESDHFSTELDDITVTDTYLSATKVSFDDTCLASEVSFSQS
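Read-out: compound-evoked intracellular calcium rise in TRHR cells, fluo-8 dye, kinetic FDSS fluorescence at 1 s/cycle following a 10-cycle baseline. Cells cultured overnight before dye loading (30 min–1.5 h, RT).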
TRHR enhancer = allosteric enhancers of human TRH receptor. P34981. TRHR cells, fluo-8 calcium fluorescence, EC20 TRH enhancement. enhancement, % at 2 µM. 360,000 compounds, 0.66% hits. AID 493056; in the data active means enhancement above about 30%
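TRHR-expressing cells loaded with fluo-8 calcium dye were read kinetically (ex 480/em 530) during compound addition, then stimulated with an EC20 of TRH (10 nM final). Enhancement of the Gq-mediated intracellular calcium response was scored.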
D1 potentiator = enhances dopamine response at the human D1 receptor | P21728 | HEK293 TREx D1 cells, calcium flux, dopamine EC20 potentiation | potentiation, % at 10 µM | 360,000 compounds, 0.036% hits; in the data active means potentiation above about 30%
D1 antagonist = human D1 dopamine receptor antagonism; AID 504652; activity change, negative = inhibition, % at 10 µM; 360,000 compounds, 3.2% hits; P21728; HEK293 TREx D1 cells, calcium flux, dopamine EC80; stronger effect = lower value; in the data active means activity change below about -30%
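Kinetic fluorescence of a calcium dye serves as the read-out. D1-expressing Hek293 Trex cells, induced overnight at 30 C, are exposed to compound for 180 s before an EC80 dopamine addition, then read 180 s further.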
D1 ag = agonists of human D1 dopamine receptor; activation, % at 2 µM; HEK293 T-REx D1 cells, calcium flux, agonist mode; 360,000 compounds, 1% hits; P21728
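Agonism was scored from calcium flux recorded over 180 s (1 read/s) after pintool compound addition, following a 10-cycle baseline. Cells were inducible force-coupled HEK293 TREx D1, plated overnight at 30 C and loaded with no-wash calcium dye.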
Hits are given with their value; n = inactive; x = no result given. This is a sample that favours compounds with a hit; in the whole collection about 4% have one here. Unless noted, no stated cut-off is given here; in the data, active means activation above about 30%; inactive means the rest.

SMILES	GRP78 ERSR act	TRHR agonist	TRHR enhancer	D1 potentiator	D1 antagonist	D1 ag
CCc1ccc(CNC(=O)c2cc3n(n2)CCCN(Cc2ccccc2)C3=O)cc1	n	n	n	n	-47	66
Cc1c(NC(=O)C(C)OC(=O)c2ccc(NC(=O)CC#N)cc2)c(=O)n(-c2ccccc2)n1C (stereo unspecified)	n	n	n	n	-33	n
CCc1ccc(-c2nc(SCC(=O)NC3CC3)n[nH]2)cc1	n	n	n	n	n	n
CC1CCN(CCCNS(=O)(=O)c2cc(Br)cc3c2N(C(=O)C2CC2)CC3)CC1	n	n	33	n	n	n
Cc1nn(-c2c(Cl)cc(Cl)cc2Cl)c(=O)c2ccccc12	n	n	n	n	n	74.0
COc1ccc(CCNCC(O)COc2ccc(Cl)cc2)cc1OC (stereo unspecified)	n	n	n	n	n	n
CCc1ccc(NC(=O)C2CCN(C(=O)[C@@H]3Cc4ccccc4CN3)CC2)cc1	n	n	n	n	n	32
CCOc1ccc(N2CC(C(=O)N3CCCC3)CC2=O)cc1 (stereo unspecified)	n	n	n	n	-83	n
Nc1cc([N+](=O)[O-])cc(N)c1N	n	x	x	x	x	x
Cc1cccc(C(=O)n2c(=S)nc3ccccn32)c1	n	n	n	n	n	n
Nc1c(-c2nc(-c3ccc(Cl)cc3)cs2)c2ccccn2c1C(=O)c1ccc2c(c1)OCO2	x	n	n	n	n	n
C=C1c2ccccc2O[C@H](C(=O)OCC)C1OC (mixture of isomers)	n	x	x	x	x	x
CC(C)CC(OC(=O)CNC(=O)c1ccccc1)C(=O)Nc1cc(C(F)(F)F)ccc1Cl (stereo unspecified)	x	n	n	n	n	n
COc1ccc(CC(=O)NC(C)CCc2ccccc2)cc1OC (stereo unspecified)	n	n	n	n	n	n
COc1ccc(NC(=O)Nc2ccc3c(c2)CCC3)c(OC)c1	n	n	n	n	x	n
O=C(CSCc1c(F)cccc1F)Nc1ccccc1	n	n	n	n	-74	n
CC1CCN(C(=S)c2ccc(O)cc2)CC1	n	n	n	n	-75	n
CNS(=O)(=O)c1cccc(C(=O)OCC(=O)/C=C2/N(C)c3ccccc3C2(C)C)c1	n	n	n	n	-42.9	n
COC(=O)[C@@H]1CCCN1C(=O)c1c(OC)cc(=O)n2c1CCN(Cc1ccc3c(c1)OCCO3)CC2	n	x	x	x	x	x
O=c1oc2ccccc2cc1-c1ccc(O)cc1O	n	n	n	n	-31.5	n
COc1ccc(N2CCN(C(=O)COC(=O)Cc3ccc(F)cc3)CC2)cc1	n	n	n	n	n	n
Cc1ccc(OCC(=O)N2N=C(C(F)(F)F)CC2(O)C(C)(C)C)cc1C (stereo unspecified)	n	n	n	n	n	n
CNC(=O)/C(C#N)=C\c1ccc(CNS(=O)(=O)c2ccc(Cl)cc2)o1	n	n	n	n	-69.0	n
CCOC(=O)c1sc(NC(C)=O)cc1C	n	n	n	n	n	n
C/C(CC(=O)Nc1ccc2c(c1)OCCO2)=N\NC(=O)COc1ccccc1	n	n	37.2	n	n	n
SMILES	GRP78 ERSR act	TRHR agonist	TRHR enhancer	D1 potentiator	D1 antagonist	D1 ag
CCOC(=O)Cc1csc(NS(=O)(=O)c2ccccc2)n1	n	n	n	n	n	n
Cc1ccc(C2NC(=O)NC3=C2CCc2ccccc23)cc1 (stereo unspecified)	n	n	n	n	-60.2	n
CC(C)c1cccc(C(C)C)c1NC(=O)Cn1c(=O)cnc2ccccc21	n	n	n	n	n	n
N#CC1=C2SCN(C3CCCCC3)CN2C(=O)CC1c1ccc(F)cc1 (stereo unspecified)	n	n	n	n	n	n
COc1ccc(-c2cc(C(=O)N3CCOCC3)no2)cc1OC	n	n	n	n	-32	n
COc1cccc(-n2nc(C#N)c(Cl)cc2=O)c1	n	n	n	n	-32	n
Cc1cc(N2CCN(c3ccccc3)CC2)nc(NCc2ccccc2)n1	n	n	n	n	-49.5	n
CCc1nnc(NC(=O)c2c(C)nn(-c3ccccc3)c2Cl)s1	n	n	n	n	n	n
CC1CCN(c2nnc(NC(=O)Cn3c(=O)oc4ccccc43)s2)CC1	n	n	n	n	n	n
COc1ccc(OC)c(NC(=O)c2ccc(NC3=NC4CS(=O)(=O)CC4S3)cc2)c1 (stereo unspecified)	n	n	n	n	n	n
CC1CCN(CC(=O)Nc2ccc(S(=O)(=O)N3CCC(C)CC3)cc2)CC1	n	n	n	n	n	n
CCc1c(C)nc(SCC(=O)N2CCN(c3ccccc3OC)CC2)[nH]c1=O	n	n	n	n	n	n
Cc1c(Cl)c([N+](=O)[O-])nn1CCCC(=O)Nc1cccc(Cl)c1	n	n	n	n	-32	n
CC(NC(=O)c1ccccc1Cl)C(=O)Nc1ccc2c(c1)OCO2 (stereo unspecified)	n	n	n	n	-83.1	n
CCC(C)c1ccccc1OCCn1c(CCNC(=O)C2CCCCC2)nc2ccccc21 (stereo unspecified)	n	x	x	x	x	x
Cc1nc(S/C(=C/c2ccc(-c3cc(Cl)ccc3C)o2)C(=O)O)n[nH]1	n	n	n	n	n	n
COc1ccc2[nH]cc(C(=O)CN3CCN(C/C=C/c4ccccc4)CC3)c2c1	x	n	n	n	n	86
CCC(=O)c1ccc(OCc2ccc(C#N)cc2)cc1	n	n	n	n	-37	n
COc1cccc(C(=O)C2CCCN(Cc3cccn3-c3ccccn3)C2)c1 (stereo unspecified)	n	n	n	n	-32	n
CC(C)C(=O)NC(=S)Nc1ccc(S(=O)(=O)NC2CCCCC2)cc1	n	n	n	n	-32.1	n
Cc1ccc(-c2nc(N)sc2CC(=O)OCC(=O)NCCC(C)C)cc1	n	n	n	n	-57	n
CCOC(=O)N1CCN(C(=O)c2c[nH]c3ccc(S(=O)(=O)N(C)c4ccccc4C)cc3c2=O)CC1	n	n	n	n	-34	n
CC(=O)c1cccc(NC(=S)N2CCC(Cc3ccccc3)CC2)c1	n	n	n	n	x	n
Cc1onc(-c2ccccc2)c1C(=O)N[C@@H]1C(=O)N2[C@@H](C(=O)O)C(C)(C)S[C@@H]12	n	x	x	x	x	x
CC(C)(O)C#Cc1ccc(CN2CCN(Cc3ccccc3)C(CCO)C2)s1 (stereo unspecified)	n	n	n	n	n	n
CC1(C)SCC(C(=O)O)NC1=O (stereo unspecified)	n	n	n	n	-34	n
COc1ccccc1Oc1ccc(S(=O)(=O)NCc2ccccn2)cc1	n	n	n	n	-54	n
